Inconclusive results are not listed. Where a call stands in place of a potency, no number is given. The source made the active and inactive calls. The call rests on the fitted dose curve.

Chain of Atrial natriuretic peptide receptor 2 (Homo sapiens) (P20594 whole entry, looked up): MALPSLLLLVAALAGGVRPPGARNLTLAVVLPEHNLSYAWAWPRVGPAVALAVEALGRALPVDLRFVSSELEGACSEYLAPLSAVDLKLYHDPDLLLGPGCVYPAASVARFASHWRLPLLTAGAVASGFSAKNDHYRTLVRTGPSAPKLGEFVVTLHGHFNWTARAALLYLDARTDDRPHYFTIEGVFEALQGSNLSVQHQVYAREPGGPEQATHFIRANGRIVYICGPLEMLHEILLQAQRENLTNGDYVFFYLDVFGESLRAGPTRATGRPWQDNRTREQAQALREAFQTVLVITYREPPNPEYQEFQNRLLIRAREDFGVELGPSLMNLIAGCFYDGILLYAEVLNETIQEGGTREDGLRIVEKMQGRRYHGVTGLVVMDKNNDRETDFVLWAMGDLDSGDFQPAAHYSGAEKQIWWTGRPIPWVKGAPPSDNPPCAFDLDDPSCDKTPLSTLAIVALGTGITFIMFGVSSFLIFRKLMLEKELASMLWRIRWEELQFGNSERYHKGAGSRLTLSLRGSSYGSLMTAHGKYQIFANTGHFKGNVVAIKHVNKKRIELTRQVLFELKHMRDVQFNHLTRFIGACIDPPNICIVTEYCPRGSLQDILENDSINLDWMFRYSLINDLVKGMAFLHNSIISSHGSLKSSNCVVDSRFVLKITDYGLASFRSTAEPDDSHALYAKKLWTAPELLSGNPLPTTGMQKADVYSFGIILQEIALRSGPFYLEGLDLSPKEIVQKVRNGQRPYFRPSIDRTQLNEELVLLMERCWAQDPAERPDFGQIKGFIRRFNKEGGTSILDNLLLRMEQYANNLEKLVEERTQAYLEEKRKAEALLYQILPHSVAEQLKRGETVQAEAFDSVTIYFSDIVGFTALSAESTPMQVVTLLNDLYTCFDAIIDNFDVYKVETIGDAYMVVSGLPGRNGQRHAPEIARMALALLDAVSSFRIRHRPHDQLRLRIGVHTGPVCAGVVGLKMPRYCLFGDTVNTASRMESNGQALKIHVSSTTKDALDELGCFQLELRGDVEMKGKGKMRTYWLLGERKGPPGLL

Tested on in one assay: not listed separately
The assay can be described thus: Natriuretic polypeptide receptor (hNpr1) antagonism - Pilot counterscreen GloSensor control cell line (AID 1347045). The conditions noted are these: HEK293 cGMP GloSensor cells, SNP-stimulated luminescence, 20 min; series mostly up to 38.3 µM. In short, it runs like this:
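HEK293 cGMP-sensor cells; 2% GloSensor reagent 2 h RT; LOPAC compounds in 1:5 titrations 30-50 min; 50 uM SNP 20 min; luminescence pre-read and post-read.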
On the technique in general: The purpose of a counterscreen is to sort out artefacts and off-target activity.
`C1COC(NC(C2CC2)C2CC2)=N1`: the outcome was inactive.
Turning to `OC(CCN1CCCCC1)(c1ccccc1)C1CC2C=CC1C2` (stereo not drawn), the compound was classed as inactive.
`NC(N)=NC(=O)c1nc(Cl)c(N)nc1N`: the outcome was inactive.
Take `Cc1cn[nH]c1`: the compound was called inactive.
For `NC(=O)c1cnccn1`, the call was inactive.
Take `Cc1oncc1C(=O)Nc1ccc(C(F)(F)F)cc1`: the compound was called inactive.
On to `Nc1nc2ccc(OC(F)(F)F)cc2s1`, for which the compound was classed as inactive.

For the next assay, the target named is Atrial natriuretic peptide receptor 1 (Homo sapiens) (UniProt P16066). The assay can be described thus: Natriuretic polypeptide receptor (hNpr1) antagonism - Pilot screen (AID 1347049).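 Further: HEK293 cells with hNpr1 and GloSensor cGMP luciferase stimulated by 0.1 nM hNppA; agonist-evoked cGMP luminescence read 20 min after hNppA addition.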 The conditions noted are these: hNpr1 cells, antagonist mode cGMP read-out; series mostly up to 57.5 µM. In short, it runs like this: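 Receptor antagonism read as cGMP-dependent luminescence in hNpr1/pGS-40F HEK293 cells: pre-read after 30 min compound exposure, post-read 20 min after hNppA agonist at 0.1 nM final, all at room temperature, protected from light; A-71915 titration as control.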
Chain of Atrial natriuretic peptide receptor 1 (Homo sapiens) (P16066 whole entry, looked up): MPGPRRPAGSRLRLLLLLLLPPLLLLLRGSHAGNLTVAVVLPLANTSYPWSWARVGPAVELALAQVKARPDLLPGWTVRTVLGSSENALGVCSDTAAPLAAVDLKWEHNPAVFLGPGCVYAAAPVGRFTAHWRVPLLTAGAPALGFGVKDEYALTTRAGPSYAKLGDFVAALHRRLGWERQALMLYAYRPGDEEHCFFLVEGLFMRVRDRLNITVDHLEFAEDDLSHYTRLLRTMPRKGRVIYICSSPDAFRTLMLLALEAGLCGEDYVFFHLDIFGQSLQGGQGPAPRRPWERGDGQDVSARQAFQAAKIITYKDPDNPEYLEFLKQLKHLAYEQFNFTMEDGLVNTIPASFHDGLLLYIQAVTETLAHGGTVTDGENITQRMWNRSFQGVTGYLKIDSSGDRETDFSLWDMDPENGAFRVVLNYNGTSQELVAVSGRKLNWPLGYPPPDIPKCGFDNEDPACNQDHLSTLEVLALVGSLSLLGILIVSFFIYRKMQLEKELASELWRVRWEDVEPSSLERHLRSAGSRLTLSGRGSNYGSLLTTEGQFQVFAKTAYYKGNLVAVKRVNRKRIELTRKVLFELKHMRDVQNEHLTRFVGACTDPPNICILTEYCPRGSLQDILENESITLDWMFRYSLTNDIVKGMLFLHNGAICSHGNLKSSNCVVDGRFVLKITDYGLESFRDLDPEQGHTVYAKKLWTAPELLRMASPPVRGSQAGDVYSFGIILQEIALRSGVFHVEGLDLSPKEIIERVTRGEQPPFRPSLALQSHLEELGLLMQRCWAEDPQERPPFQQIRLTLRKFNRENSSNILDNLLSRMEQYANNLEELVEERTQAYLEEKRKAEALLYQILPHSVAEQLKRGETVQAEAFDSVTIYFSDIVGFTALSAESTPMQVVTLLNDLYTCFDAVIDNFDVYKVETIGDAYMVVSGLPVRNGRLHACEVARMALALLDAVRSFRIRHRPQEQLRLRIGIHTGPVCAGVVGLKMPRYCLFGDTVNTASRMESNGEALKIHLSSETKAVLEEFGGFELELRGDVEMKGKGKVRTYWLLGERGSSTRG
In the case of `C1COC(NC(C2CC2)C2CC2)=N1`, the result was inactive.
The same measure, in the same setting: to `OC(CCN1CCCCC1)(c1ccccc1)C1CC2C=CC1C2` (stereo not drawn) belongs “inactive”; to `NC(N)=NC(=O)c1nc(Cl)c(N)nc1N`, “inactive”.
The same measure, in the same setting: next, `C[C@]12CCC(=O)C=C1CC[C@@H]1[C@@H]2[C@@H](O)C[C@@]2(C)[C@H]1CC[C@]2(O)C(=O)CO`: “inactive”; `Cc1cn[nH]c1`: “inactive”.
For the compound `NC(=O)c1cnccn1`, the outcome was inactive.
For `Cc1oncc1C(=O)Nc1ccc(C(F)(F)F)cc1`, the result was inactive.
Take `Nc1nc2ccc(OC(F)(F)F)cc2s1`: the result was inactive.

A further assay has as its target Atrial natriuretic peptide receptor 2 (Homo sapiens) (UniProt P20594). The assay can be described thus: Natriuretic polypeptide receptor (hNpr2) antagonism - Pilot subtype selectivity assay (AID 1347050). The conditions noted are these: NPR2-expressing cells, cGMP antagonist-mode read-out; series mostly up to 38.3 µM. In short, it runs like this:
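Antagonist mode: compounds (LOPAC1280, seven 1:5 dilutions) added 30 min before 1 nM hNppC stimulation of hNpr2-HEK293 cGMP-sensor cells; luminescence read before and 20 min after agonist at ambient temperature.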
With `C1COC(NC(C2CC2)C2CC2)=N1`, the Potency result was “inactive”.
For the compound `OC(CCN1CCCCC1)(c1ccccc1)C1CC2C=CC1C2` (stereo not drawn), the Potency entry is “inactive”.
The same measure, in the same setting: next, `NC(N)=NC(=O)c1nc(Cl)c(N)nc1N`: “inactive”.
As to `C[C@]12CCC(=O)C=C1CC[C@@H]1[C@@H]2[C@@H](O)C[C@@]2(C)[C@H]1CC[C@]2(O)C(=O)CO`, the Potency entry was “inactive”.
For `Cc1cn[nH]c1`, the Potency entry was “inactive”.
As for `NC(=O)c1cnccn1`, the Potency result is “inactive”.
On to `Cc1oncc1C(=O)Nc1ccc(C(F)(F)F)cc1`, for which the Potency entry was “inactive”.
Take `Nc1nc2ccc(OC(F)(F)F)cc2s1`: the Potency result is “inactive”.

Values taken from PubChem BioAssay (NCATS).
